The values that follow come from PubChem BioAssay (EPA / NIEHS).

Read-out in experiment [1]: organic anion transporter (SLCO1B1), SLCO1B1 (gene 10599)
In words: CLD_SLCO1B1_24hr: CellzDirect (CLD) Gene Expression Assay for organic anion transporter (SLCO1B1) at 24 hours (AID 2283690). In short, it runs like this:
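Primary human hepatocytes (two donor preparations) dosed daily for two days with chemicals at multiple concentrations, 0.2% DMSO vehicle. SLCO1B1 mRNA at 24 h measured by qNPA chemiluminescence; induction fitted relative to DMSO.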

Read-out in experiment [2]: sulfotransferase (SULT2A), SULT2A1 (gene 6822)
The experiment is described as follows: CLD_SULT2A_24hr: CellzDirect (CLD) Gene Expression Assay for sulfotransferase (SULT2A) at 24 hours (AID 2283694). The method in brief:
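Primary human hepatocytes from two donor preparations were dosed daily with fresh solutions, vehicle 0.2% DMSO. At 24 h, lysates went to quantitative nuclease protection (qNPA) with S1 digestion and chemiluminescent readout. Cytotoxicity was annotated from phase-contrast morphology.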

Read-out in experiment [3]: ABC Transporter (ABCB1), ABCB1 (gene 5243)
The experiment is described as follows: CLD_ABCB1_48hr: CellzDirect (CLD) Gene Expression Assay for ABC Transporter (ABCB1) at 48 hours (AID 2283695). In short, it runs like this:
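Primary human hepatocytes from two donor preparations dosed daily on two consecutive days with 0.2% DMSO vehicle. Harvest at 48 h. ABCB1 mRNA quantified by qNPA with chemiluminescence and fitted for gain of signal versus DMSO.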

Read-out in experiment [4]: Cytochrome P450 3A4 (Homo sapiens) (UniProt P08684)
In words: CLD_CYP3A4_48hr: CellzDirect (CLD) Gene Expression Assay for xenobiotic metabolism (CYP3A4) at 48 hours (AID 2283698). In short, it runs like this: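 Primary human hepatocytes from two donor preparations dosed daily for two days with multiple chemical concentrations, 0.2% DMSO vehicle. CYP3A4 mRNA at 48 h by quantitative nuclease protection assay, chemiluminescence, positive fit versus DMSO; cytotoxicity flagged morphologically.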

Read-out in experiment [5]: xenobiotic metabolism (CYP1A2), CYP1A2 (gene 1544)
The experiment is described as follows: CLD_CYP1A2_48hr: CellzDirect (CLD) Gene Expression Assay for xenobiotic metabolism (CYP1A2) at 48 hours (AID 2283703). In short, it runs like this:
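Primary human hepatocytes from two donor preparations were dosed daily for two days at multiple concentrations in 0.2% DMSO vehicle. CYP1A2 mRNA was measured at 48 hours by chemiluminescent quantitative nuclease protection assay, with gain of signal fitted versus DMSO and cytotoxicity annotated from morphology.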

Read-out in experiment [6]: Broad substrate specificity ATP-binding cassette transporter ABCG2 (Homo sapiens) (UniProt Q9UNQ0)
The experiment is described as follows: CLD_ABCG2_48hr: CellzDirect (CLD) Gene Expression Assay for ABC Transporter (ABCG2) at 48 hours (AID 2283704). In short, it runs like this:
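Primary human hepatocytes from two donors, dosed daily for 2 days, 0.2% DMSO vehicle, several concentrations. ABCG2 mRNA at 48 h by qNPA chemiluminescence, gain fitted versus DMSO; cytotoxicity flagged by morphology.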

Read-out in experiment [7]: alkyl and aryl transferase (GSTA2), GSTA2 (gene 2939)
The experiment is described as follows: CLD_GSTA2_48hr: CellzDirect (CLD) Gene Expression Assay for alkyl and aryl transferase (GSTA2) at 48 hours (AID 2283708).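 Also: active means mRNA induction above DMSO vehicle baseline.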 In short, it runs like this:
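Primary human hepatocytes dosed daily for two days (0.2% DMSO vehicle), harvested at 48 h. GSTA2 mRNA induction measured by quantitative nuclease protection assay with chemiluminescent imaging, fitted for gain of signal relative to DMSO.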

Read-out in experiment [8]: glucuronosyltransferase (UGT1A1), UGT1A1 (gene 54658)
In words: CLD_UGT1A1_48hr: CellzDirect (CLD) Gene Expression Assay for glucuronosyltransferase (UGT1A1) at 48 hours (AID 2283709).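 Also: actives increase expression relative to DMSO so potency refers to induction.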 In short, it runs like this: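 Human primary hepatocytes dosed daily for two days (0.2% DMSO vehicle), harvested at 48 h. UGT1A1 mRNA induction measured by quantitative nuclease protection assay with chemiluminescence; gain of signal versus DMSO; cytotoxicity flagged from morphology.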

Read-out in experiment [9]: glucuronosyltransferase (UGT1A1), UGT1A1 (gene 54658)
The experiment is described as follows: CLD_UGT1A1_24hr: CellzDirect (CLD) Gene Expression Assay for glucuronosyltransferase (UGT1A1) at 24 hours (AID 2283696). In short, it runs like this:
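Primary human hepatocytes from two donor preparations were dosed (0.2% DMSO vehicle) and harvested at 24 h; UGT1A1 mRNA induction was quantified by chemiluminescent qNPA, fitted as gain relative to DMSO.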

Read-out in experiment [10]: organic anion transporter (SLCO1B1), SLCO1B1 (gene 10599)
In words: CLD_SLCO1B1_48hr: CellzDirect (CLD) Gene Expression Assay for organic anion transporter (SLCO1B1) at 48 hours (AID 2283707). The method in brief: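 Primary human hepatocytes from two donor preparations dosed daily for two days with multiple concentrations, 0.2% DMSO vehicle. SLCO1B1 mRNA at 48 h by quantitative nuclease protection assay, chemiluminescence; gain-of-signal fitted versus DMSO.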

Read-out in experiment [11]: sulfotransferase (SULT2A), SULT2A1 (gene 6822)
The experiment is described as follows: CLD_SULT2A_48hr: CellzDirect (CLD) Gene Expression Assay for sulfotransferase (SULT2A) at 48 hours (AID 2283710).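 Also: hits raise SULT2A1 transcript above the 0.2% DMSO vehicle baseline.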 In short, it runs like this: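 Primary human hepatocytes (two donor preparations) dosed daily for two days with chemicals at multiple concentrations, vehicle 0.2% DMSO; SULT2A1 mRNA induction at 48 h by quantitative nuclease protection assay, chemiluminescent read-out, fitted for gain of signal versus DMSO.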

A short description of experiment [12]: CEETOX_H295R_MTT_cell_viability: Viability Assessment in the CeeTox HT-H295R MTT Assay (AID 2283718; active = hit-call score of the fitted dose curve at least 0.9, where 1 is the maximum; inactive = score below 0.9). The method in brief:
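MTT reduction (0.5 mg/ml, 4 h at 37 C; absorbance at 570 and 650 nm) gave viability as background-corrected percent change versus controls. H295R cells had 48 h forskolin (10 uM) prestimulation, then 48 h chemical exposure at 0.1% DMSO.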

Read-out in experiment [13]: Cytochrome P450 2B6 (Homo sapiens) (UniProt P20813)
In words: CLD_CYP2B6_48hr: CellzDirect (CLD) Gene Expression Assay for xenobiotic metabolism (CYP2B6) at 48 hours (AID 2283699).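 Also: actives raise transcript level above DMSO so potency reflects induction.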 In short, it runs like this: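 Primary human hepatocytes dosed daily for two days over multiple concentrations, 0.2% DMSO vehicle; CYP2B6 mRNA quantified at 48 h by qNPA chemiluminescence. Induction fitted as gain of signal versus DMSO; cytotoxicity annotated by morphology.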

Read-out in experiment [14]: Glyceraldehyde-3-phosphate dehydrogenase (Homo sapiens) (UniProt P04406)
The experiment is described as follows: CLD_GAPDH_48hr: CellzDirect (CLD) Gene Expression Assay for Baseline Control (Glyceraldehyde 3-phosphate dehydrogenase) at 48 hours (AID 2283706).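 Also: active means higher GAPDH mRNA than DMSO vehicle.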 In short, it runs like this:
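Primary human hepatocytes dosed daily for two days with fresh chemical at multiple concentrations, 0.2% DMSO vehicle; GAPDH mRNA measured at 48 h by quantitative nuclease protection assay with chemiluminescence, fitted upward relative to DMSO as background control.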

Read-out in experiment [15]: xenobiotic metabolism (CYP2C9), CYP2C9 (gene 1559)
The experiment is described as follows: CLD_CYP2C9_48hr: CellzDirect (CLD) Gene Expression Assay for xenobiotic metabolism (CYP1A2) at 48 hours (AID 2283701; active = hit-call score of the fitted dose curve at least 0.9, where 1 is the maximum; inactive = score below 0.9). In short, it runs like this: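 Primary human hepatocytes (two donor preparations) dosed daily for two days with test chemicals, 0.2% DMSO vehicle; harvested at 48 h. mRNA induction quantified by qNPA chemiluminescence, fitted for gain of signal against DMSO baseline; cytotoxicity annotated from phase-contrast morphology.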

The nature of experiment [16]: STM_H9_OrnithineISnorm_perc: Stemina devTOX quickPredict H9 human embryonic stem cell (hESC)-based Assay for Ornithine (ORN) Metabolite Biomarker, Normalized (AID 2283712; active = hit-call score of the fitted dose curve at least 0.9, where 1 is the maximum; inactive = score below 0.9;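 also: ornithine released into spent medium during last day measured by mass spectrometry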). The method in brief: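 H9 human embryonic stem cells kept pluripotent receive test chemical over 72 h, refreshed daily by media exchange. Media from the closing 24 h is deproteinized and analysed by UPLC-HRMS on an amide column; ornithine signal is scaled to labelled standard and vehicle.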

A short description of experiment [17]: STM_H9_CystineISnorm_perc: Stemina devTOX quickPredict H9 human embryonic stem cell (hESC)-based Assay for Cystine (CYSS) Metabolite Biomarker, Normalized (AID 2283713; active = hit-call score of the fitted dose curve at least 0.9, where 1 is the maximum; inactive = score below 0.9). The method in brief: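 H9 hESC, pluripotent; compound 72h, re-dosed q24h with medium change. Last-24h medium → 40% acetonitrile deproteinization → UPLC-HRMS. CYSS area / C13-CYSS standard, then % of 0.1% DMSO median.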

Read-out in experiment [18]: xenobiotic metabolism (CYP1A1), CYP1A1 (gene 1543)
In words: CLD_CYP1A1_48hr: CellzDirect (CLD) Gene Expression Assay for xenobiotic metabolism (CYP1A1) at 48 hours (AID 2283705). In short, it runs like this: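 Primary human hepatocytes from two donors dosed daily for two days at multiple concentrations, 0.2% DMSO vehicle; CYP1A1 mRNA induction at 48 h by qNPA chemiluminescence. Cytotoxicity noted by phase-contrast morphology.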

Inconclusive results are not listed. The source made the active and inactive calls. The calls were made as follows, unless noted: active = hit-call score of the fitted dose curve at least 0.9, where 1 is the maximum; inconclusive = response in the unintended direction; inactive = score below 0.9.

As a reminder, the AC50 is the concentration giving half of the maximal activity seen.

Sequence of Glyceraldehyde-3-phosphate dehydrogenase (Homo sapiens) (P04406 whole entry, looked up): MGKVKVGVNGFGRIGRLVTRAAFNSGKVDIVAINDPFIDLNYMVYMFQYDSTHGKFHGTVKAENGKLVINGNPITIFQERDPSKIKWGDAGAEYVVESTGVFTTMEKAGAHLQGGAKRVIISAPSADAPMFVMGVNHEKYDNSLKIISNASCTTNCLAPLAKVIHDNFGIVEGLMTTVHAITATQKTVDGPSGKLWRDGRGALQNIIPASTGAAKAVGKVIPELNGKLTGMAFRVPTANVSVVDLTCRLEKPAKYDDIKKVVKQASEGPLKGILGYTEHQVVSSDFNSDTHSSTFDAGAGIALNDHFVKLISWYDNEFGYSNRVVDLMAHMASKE
Sequence of Broad substrate specificity ATP-binding cassette transporter ABCG2 (Homo sapiens) (Q9UNQ0 whole entry, looked up): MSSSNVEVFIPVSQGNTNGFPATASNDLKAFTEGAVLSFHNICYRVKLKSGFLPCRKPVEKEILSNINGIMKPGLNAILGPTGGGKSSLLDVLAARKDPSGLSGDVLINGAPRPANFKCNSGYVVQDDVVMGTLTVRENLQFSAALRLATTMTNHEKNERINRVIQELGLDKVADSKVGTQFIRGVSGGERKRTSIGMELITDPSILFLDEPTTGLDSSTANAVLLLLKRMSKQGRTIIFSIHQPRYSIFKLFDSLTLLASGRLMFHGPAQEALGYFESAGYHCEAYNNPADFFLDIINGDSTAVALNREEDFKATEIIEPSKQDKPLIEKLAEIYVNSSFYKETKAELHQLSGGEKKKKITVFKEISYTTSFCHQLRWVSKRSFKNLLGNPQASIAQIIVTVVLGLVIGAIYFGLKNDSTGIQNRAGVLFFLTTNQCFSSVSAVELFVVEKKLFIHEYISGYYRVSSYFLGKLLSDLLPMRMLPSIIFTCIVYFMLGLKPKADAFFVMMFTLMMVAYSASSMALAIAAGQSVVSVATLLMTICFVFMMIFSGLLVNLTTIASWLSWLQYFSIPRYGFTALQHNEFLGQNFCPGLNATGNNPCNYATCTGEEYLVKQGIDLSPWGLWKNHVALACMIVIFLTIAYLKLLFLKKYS
Sequence of Cytochrome P450 3A4 (Homo sapiens) (P08684 whole entry, looked up): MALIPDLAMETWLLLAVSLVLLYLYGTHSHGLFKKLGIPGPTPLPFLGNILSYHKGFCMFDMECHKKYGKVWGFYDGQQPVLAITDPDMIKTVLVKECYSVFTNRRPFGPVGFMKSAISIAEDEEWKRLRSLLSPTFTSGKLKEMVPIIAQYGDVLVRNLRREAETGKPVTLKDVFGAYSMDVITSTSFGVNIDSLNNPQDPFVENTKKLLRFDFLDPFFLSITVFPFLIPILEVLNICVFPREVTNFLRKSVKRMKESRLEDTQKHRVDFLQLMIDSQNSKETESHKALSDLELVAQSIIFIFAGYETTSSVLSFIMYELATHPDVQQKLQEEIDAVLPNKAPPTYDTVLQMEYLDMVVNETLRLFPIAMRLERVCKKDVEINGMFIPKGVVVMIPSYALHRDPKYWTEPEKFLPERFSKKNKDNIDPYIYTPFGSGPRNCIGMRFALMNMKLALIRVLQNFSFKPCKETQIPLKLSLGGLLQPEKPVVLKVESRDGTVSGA

As to `CCOP(=S)(OCC)OC(Cl)C(Cl)(Cl)Cl` (stereo unspecified), the molecule was classed as inactive in [1], in experiment [2], in experiment [3], in [6] and in [7]. In addition, the concentration at half-maximal activity (AC50) in experiment [4] was 9.51 µM (active); in [5], 9.25 µM (active); in experiment [8] it was 4.19 µM (active).
Take `O=C(O)c1cc(Oc2ccc(C(F)(F)F)cc2Cl)ccc1[N+](=O)[O-]`: the molecule was called inactive in experiment [1], in experiment [2], in experiment [3], in experiment [9], in experiment [10] and in experiment [8]. Also, the outcome in experiment [11] and in [12] was inactive.
Take `CNC(=O)Oc1cccc2c1OC(C)(C)O2`: the result in experiment [1], in experiment [3], in experiment [9], in [5], in experiment [7] and in experiment [8] was inactive. In experiment [12], the molecule was classed as inactive. In addition, in [13], the half-maximal activity concentration (AC50) is 3.08 µM (active).
Turning to `CC1(C(=O)Nc2ccc(O)c(Cl)c2Cl)CCCCC1`, the outcome in experiment [1], in experiment [2], in experiment [9], in [6], in [14] and in experiment [7] was inactive. The outcome in [8] and in [12] was inactive.
Regarding `CCNc1nc(Cl)nc(NC(C)(C)C#N)n1`, the outcome in [1], in [2], in experiment [9], in experiment [5], in [8] and in experiment [11] was inactive. The result in experiment [16], in experiment [17] and in experiment [12] was inactive. In addition, the half-maximal activity concentration (AC50) in [15] was 0.0364 µM (active).
As for `S=C1NCCN1`, the molecule was called inactive in [1], in experiment [3], in experiment [9], in experiment [6], in [14] and in experiment [10]. For the same molecule, the result in [7], in [8], in [16] and in [17] was inactive.
On to `COP(=O)(NC(C)=O)SC` (stereo unspecified), for which the molecule was called inactive in [1], in experiment [5], in experiment [6], in [18], in [14] and in [10]. The molecule was classed as inactive in [7], in experiment [8], in experiment [11] and in experiment [12].
As to `COc1cc(OC)nc(Sc2cccc(Cl)c2C(=O)O)n1`, the call in experiment [1], in experiment [2], in [3], in experiment [13], in [5] and in [6] was inactive. The molecule was called inactive in [14], in experiment [10], in [7], in [8] and in [11].
Turning to `CNC(=O)ON=C(SC)C(=O)N(C)C`, the outcome in experiment [1], in [9], in experiment [5], in experiment [6], in experiment [14] and in experiment [7] was inactive. Also, the result in experiment [8] and in experiment [12] was inactive.
